The source of these data is PubChem BioAssay (NCATS).

Records with an inconclusive call do not appear. Activity calls are given as the source filed them. Unless noted, the call rests on the fitted dose curve; in most records, active means well fitted curve in the direction sought with a large enough effect; inconclusive means small, poorly fitted or top-dose-only effect, or another doubt; inactive means no such curve, though single readings can be large; an effect the other way counts as inactive or inconclusive. Bounds are passed on as bounds.

Experiment [1] concerns the target Lysosomal acid glucosylceramidase (Homo sapiens) (UniProt P04062). Description: Glucocerebrosidase-p2 (AID 348; in the data active means potency below about 10 µM; further: potency means the concentration at half of the fitted maximal effect). As to conditions: purified GBA, blue fluorogenic substrate, 40 min. A digest of the protocol:
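Compounds titrated from 0.6 nM upwards against 0.2 nM enzyme in pH 5.9 citric acid/KH2PO4, taurocholate, tween-20; blue fluorogenic substrate 80 uM, 40 min room temperature, stopped and read Ex 365/Em 440 for AC50.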

For experiment [2], the target named is Cytochrome P450 1A2 (Homo sapiens) (UniProt P05177). Description: p450-cyp1a2 (AID 410; calls by dose curve; further: potency means the concentration at half of the fitted maximal effect). As to conditions: recombinant CYP1A2, luciferin-ME demethylation, luminescence; series mostly up to 57 µM. A digest of the protocol:
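Human CYP1A2 (20nM) demethylated Luciferin-ME at its Km (100uM) in 100mM KPO4. After 10 min compound preincubation, NADPH regeneration ran the reaction 60 min at room temperature. Luciferin was read by luminescence, normalized to 57 uM furafylline.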

Experiment [3] deals with Glucocorticoid receptor (Homo sapiens) (UniProt P04150). Description: GR-GFP Redistribution (AID 450;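 active means compounds whose dose series gives a full or clear partial fitted curve of increased nuclear translocation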; further: potency means the concentration at half of the fitted maximal effect). As to conditions: U2OS GR-GFP nuclear translocation, laser cytometry, 2 h.
Glucocorticoid receptor (Homo sapiens), sequence (P04150 whole entry, looked up): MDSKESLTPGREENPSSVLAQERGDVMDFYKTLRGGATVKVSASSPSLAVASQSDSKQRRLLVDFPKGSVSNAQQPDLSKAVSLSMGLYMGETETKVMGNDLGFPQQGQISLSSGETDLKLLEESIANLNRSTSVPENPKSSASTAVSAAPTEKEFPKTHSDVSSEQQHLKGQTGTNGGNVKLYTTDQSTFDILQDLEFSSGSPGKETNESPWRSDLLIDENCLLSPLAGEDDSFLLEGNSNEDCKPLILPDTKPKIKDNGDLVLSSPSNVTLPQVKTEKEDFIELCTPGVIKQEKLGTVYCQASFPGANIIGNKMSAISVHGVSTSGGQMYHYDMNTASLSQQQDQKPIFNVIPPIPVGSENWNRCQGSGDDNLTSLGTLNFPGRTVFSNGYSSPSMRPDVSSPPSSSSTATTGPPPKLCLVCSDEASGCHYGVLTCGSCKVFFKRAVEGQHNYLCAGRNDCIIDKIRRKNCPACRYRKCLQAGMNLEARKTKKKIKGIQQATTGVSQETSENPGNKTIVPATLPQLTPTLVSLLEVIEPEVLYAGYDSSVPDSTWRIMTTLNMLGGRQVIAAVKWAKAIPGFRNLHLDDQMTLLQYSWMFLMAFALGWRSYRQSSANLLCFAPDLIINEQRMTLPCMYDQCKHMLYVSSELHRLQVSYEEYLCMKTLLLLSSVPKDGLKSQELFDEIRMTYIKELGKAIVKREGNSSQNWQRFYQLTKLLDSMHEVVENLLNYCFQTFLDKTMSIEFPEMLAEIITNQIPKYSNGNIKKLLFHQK
Experiment [4] shares this target. Description: GR-EFC Redistribution (AID 451; calls by dose curve; further: potency means the concentration at half of the fitted maximal effect). To be noted: CHO-K1 GR-EFC translocation, beta-gal luminescence, 2 h. A digest of the protocol:
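Translocation of GR-ED fusion to nuclear EA restores b-gal, read by luminescence after 1 h room-temperature detection. Engineered CHO-K1 biosensor cells, 1,000/well, exposed 2 h at 37 C to titrations up to 46 uM final.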

The target in experiment [5] is 3',5'-cyclic-AMP phosphodiesterase 4B (Homo sapiens) (UniProt Q07343). Briefly: qHTS Assay for Inhibitors of PDE-IV (AID 607; active means well fitted activation curve with a large enough effect in the main read-out, with a control signal flat, not every such curve was filed as active; further: % of control where 0% means no effect). As to conditions: HEK293 ACTOne CNG channel cells, membrane potential fluorescence; series mostly up to 22.9 µM. A digest of the protocol:
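Cell-based read-out of cAMP via a modified cyclic nucleotide-gated channel and membrane potential dye (535/590 nm) in HEK293 cells expressing PDE4 endogenously. Compounds tested up to 22.9 uM final; 100 uM RO 20-1724 reference.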

In experiment [6] the target is Cytochrome P450 3A4 (Homo sapiens) (UniProt P08684). Briefly: qHTS Assay for Activators of Cytochrome P450 3A4 (AID 885). Further: nearly all actives have a fitted effect of over 65% in size. As to conditions: recombinant CYP3A4, Luciferin-PPXE luminescence, 60 min; series mostly up to 57.1 µM. A digest of the protocol:
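Signal was normalized against complete inhibition by 57 uM ketoconazole. The reaction used 20nM CYP3A4 with 25uM Luciferin-PPXE, 10-min compound preincubation and a 60-min NADPH-supported step at RT.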
A general note: Quantitative high-throughput screening tests each substance at several concentrations.

A short description of experiment [7]: qHTS Assay for Lipid Storage Modulators (AID 1519; calls by dose curve). As to conditions: Drosophila S3 cells, BODIPY lipid droplet/cell ratio, laser cytometry, cells loaded with oleic acid; for activity change, negative = inhibition: at 57.5 µM (top of the series). A digest of the protocol: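 Cells seeded at 5,000 per well were treated with compounds over a concentration series and loaded with oleic acid (400 uM, as added). Lipid droplet fluorescence (488 nm excitation, 500-530 nm channel) was read by laser-scanning cytometry and normalized to 20 uM Triacsin C.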

Experiment [8] concerns the target Dual specificity protein kinase CLK4 (Homo sapiens) (UniProt Q9HAZ1). Description: qHTS Assay for Inhibitors of CDC-like Kinase 4 (Kinase-Glo Assay) (AID 1770). Further: nearly all actives have a fitted effect of over 65% in size. Further: potency means the concentration at half of the fitted maximal effect. To be noted: recombinant Clk4, Kinase-Glo ATP depletion luminescence; series mostly up to 66.7 µM. A digest of the protocol:
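Substrate mix (RS peptide 100 uM, ATP 1 uM) dispensed, compound pinned in, then Clk4 added to 25 nM final. Incubated 4.5 h at RT; Kinase-Glo reagent added, luminescence read after 5 min.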

Experiment [9] shares this target. Description: qHTS Assay for Inhibitors of CDC-like Kinase 4 (ADP-Glo Assay) (AID 1771). Further: nearly all actives have a fitted effect of over 70% in size. Further: potency means the concentration at half of the fitted maximal effect. As to conditions: recombinant CLK4, ADP-Glo luminescence; series mostly up to 80 µM. A digest of the protocol: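 Clk4 (25 nM) was incubated 1 hr at room temperature with 100 uM RS repeat peptide and 1 uM ATP in buffer with 2 mM MgCl2, 0.5 mM EGTA, 2.5 mM DTT. ADP formed was quantified by ADP-Glo luminescence.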

For experiment [10] the target is unchanged. Briefly: qHTS Assay for Inhibitors of CDC-like Kinase 4 (ADP-FP Assay) (AID 1795). Further: nearly all actives have a fitted effect of over 60% in size. Further: potency means the concentration at half of the fitted maximal effect. As to conditions: Transcreener ADP fluorescence polarization; series mostly up to 50 µM. A digest of the protocol:
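Clk4 6.25 nM; RS peptide 100 uM; ATP 1 uM; 25 mM Tris pH 7.5, 10 mM MgCl2; 1 h reaction. ADP detected via antibody/orange tracer FP displacement; TG003 positive control.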

A short description of experiment [11]: Stat Signaling Pathway (AID 446; active means well fitted curve in either direction with a large enough effect, not every such curve was filed as active;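 further: ME-180 cervical cancer cells given 40 pM IL-6 alongside compound; SIE-controlled beta-lactamase reporter measured as 460/530 nm FRET emission ratio; on the % scale 0 is the no-effect control and ±100 the full control effect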). To be noted: ME-180 SIE beta-lactamase reporter, IL-6 stimulated, 5 h; at 7.69 µM (top of the series) unless noted. A digest of the protocol: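 Reporter line: ME-180 cervical carcinoma, SIE-beta-lactamase. Treatment: compound with 40 pM IL-6, 5 hrs, 37 C, in low-serum OPTI-MEM with 10 mM HEPES pH 7.3. Detection: 460/530 nm fluorescence.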

The target of experiment [12] is Cytochrome P450 3A4 (Homo sapiens) (UniProt P08684). Description: qHTS Assay for Inhibitors and Substrates of Cytochrome P450 3A4 (AID 884). Further: nearly all actives have a fitted effect of over 50% in size. Further: potency means the concentration at half of the fitted maximal effect. To be noted: recombinant CYP3A4, Luciferin-PPXE luminescence; series mostly up to 57.1 µM. A digest of the protocol:
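20 nM human CYP3A4 with 25 uM Luciferin-PPXE (at KM) in 200 mM KPO4, preincubated 10 min with compound; NADPH regeneration started a 60 min RT reaction. Luciferin detected by luminescence, normalized to 57 uM ketoconazole as full inhibition.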

Experiment [13] concerns the target Cytochrome P450 2C19 (Homo sapiens) (UniProt P33261). Description: qHTS Assay for Inhibitors and Substrates of Cytochrome P450 2C19 (AID 899). Further: potency means the concentration at half of the fitted maximal effect; nearly all actives have a fitted effect of over 60% in size. To be noted: recombinant CYP2C19, luciferin-H EGE luminescence; series mostly up to 57.1 µM. A digest of the protocol: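 Luminescence readout of luciferin formed from 10uM Luciferin-H EGE (KM level) by 5 nM CYP2C19 in 50mM KPO4. 60 min NADPH-driven reaction at 37C after 10 min compound preincubation; data scaled to 57uM ketoconazole inhibition.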

The target of experiment [14] is Ubiquitin carboxyl-terminal hydrolase 1 (Homo sapiens) (UniProt O94782). Briefly: Inhibitors of USP1/UAF1: Pilot qHTS (AID 504865).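 Further: rhodamine fluorescence freed from ubiquitin-rhodamine substrate followed over time; top concentration of the series differs between compounds; on the % scale 0 is the no-effect control and ±100 the full control effect; nearly all actives have a fitted effect of over 35% in size.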 To be noted: purified USP1/UAF1, Ub-rhodamine cleavage fluorescence; series mostly up to 54.9 µM. A digest of the protocol: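 In 50mM HEPES pH 7.8 containing 0.5mM EDTA, 1mM TCEP, 0.1 mg/ml BSA and 0.01% Tween-20, 1nM USP1/UAF1 is exposed to compound for 15 min, then Ub-Rho (150nM final) is added and fluorescence is read over time.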
Ubiquitin carboxyl-terminal hydrolase 1 (Homo sapiens), sequence (O94782 whole entry, looked up): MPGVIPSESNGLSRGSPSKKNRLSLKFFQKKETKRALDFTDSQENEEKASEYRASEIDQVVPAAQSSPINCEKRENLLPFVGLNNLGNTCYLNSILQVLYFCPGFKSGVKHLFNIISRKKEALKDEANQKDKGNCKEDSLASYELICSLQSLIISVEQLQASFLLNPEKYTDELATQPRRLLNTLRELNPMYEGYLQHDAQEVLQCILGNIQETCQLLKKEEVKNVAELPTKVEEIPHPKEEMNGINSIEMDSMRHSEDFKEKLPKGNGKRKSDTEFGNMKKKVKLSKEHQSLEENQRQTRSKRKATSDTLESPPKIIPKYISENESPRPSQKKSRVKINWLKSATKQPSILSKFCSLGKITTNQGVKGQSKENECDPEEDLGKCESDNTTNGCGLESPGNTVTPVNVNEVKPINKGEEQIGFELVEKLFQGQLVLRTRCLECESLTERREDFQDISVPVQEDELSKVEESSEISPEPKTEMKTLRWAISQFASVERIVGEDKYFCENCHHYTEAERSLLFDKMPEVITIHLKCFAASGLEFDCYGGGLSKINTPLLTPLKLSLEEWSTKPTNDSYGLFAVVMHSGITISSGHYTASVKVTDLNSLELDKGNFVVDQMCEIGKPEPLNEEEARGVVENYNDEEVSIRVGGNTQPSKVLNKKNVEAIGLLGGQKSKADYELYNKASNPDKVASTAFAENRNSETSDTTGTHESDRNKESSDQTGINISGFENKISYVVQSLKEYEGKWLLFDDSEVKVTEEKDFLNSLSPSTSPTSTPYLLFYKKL

Experiment [15] in a line: AP1 Signaling Pathway (AID 357; active means well fitted curve in either direction with a large enough effect, not every such curve was filed as active;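 further: ME-180 reporter cells stimulated with EGF at its EC50 level; on the % scale 0 is the no-effect control and ±100 the full control effect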). As to conditions: ME-180 (cervical carcinoma) AP-1-bla reporter, EGF-induced, beta-lactamase ratio, 5 h; at 7.69 µM (top of the series) unless noted. A digest of the protocol: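 AP-1-bla ME-180 cells, Opti-MEM + 0.5% dialyzed FBS, plated overnight 37 °C. Cpd titration + EC50 EGF, 5 h 37 °C. CCF4 2.5 h RT; ex 405, em 460/530 ratio → %activity, AC50.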
The target in experiment [16] is Mitogen-activated protein kinase 10 (Mus musculus) (UniProt Q61831). Briefly: JNK3 AlphaScreen Assay (AID 530; active means well fitted curve in either direction with a large enough effect, not every such curve was filed as active;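 further: kinase came from lysate of stimulated human HepG2 cells; signal reports phosphorylation of biotinylated GST-cJun 1-79 at Ser73 with 10 µM ATP; on the % scale 0 is the no-effect control and ±100 the full control effect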). To be noted: JNK3 lysate, c-Jun phosphorylation; series mostly up to 57.1 µM. A digest of the protocol:
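Room-temperature AlphaScreen kinase assay; pre-activated HepG2 lysate as JNK3 source, biotin-GST-cJun(1-79) substrate, 10 uM ATP, compound 15 min preincubation.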
(Alpha assays give light when donor and acceptor beads are brought close together.)

Experiment [17] is described as follows: NFAT Signaling Pathway (AID 444; active means well fitted curve in either direction with a large enough effect, not every such curve was filed as active;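 further: carbachol stimulus at about its EC50 of 1 µM final; on the % scale 0 is the no-effect control and ±100 the full control effect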). As to conditions: Jurkat NFAT-bla M1, carbachol, beta-lactamase ratio, 5 h; at 7.69 µM (top of the series) unless noted. A digest of the protocol: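 Read-out: CCF4 FRET ratio (460 nm/530 nm) after 1 h RT dye loading, used for %activity and AC50 from titration series. Cells: Jurkat NFAT-β-lactamase/M1 line, treated with compound plus 1 uM carbachol for 5 h, 37 °C.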

Setting [18] is: measured here: cell count channel max response.
Where [19] appears, read: measured here: lipid channel max response.

3',5'-cyclic-AMP phosphodiesterase 4B (Homo sapiens), sequence (Q07343 whole entry, looked up): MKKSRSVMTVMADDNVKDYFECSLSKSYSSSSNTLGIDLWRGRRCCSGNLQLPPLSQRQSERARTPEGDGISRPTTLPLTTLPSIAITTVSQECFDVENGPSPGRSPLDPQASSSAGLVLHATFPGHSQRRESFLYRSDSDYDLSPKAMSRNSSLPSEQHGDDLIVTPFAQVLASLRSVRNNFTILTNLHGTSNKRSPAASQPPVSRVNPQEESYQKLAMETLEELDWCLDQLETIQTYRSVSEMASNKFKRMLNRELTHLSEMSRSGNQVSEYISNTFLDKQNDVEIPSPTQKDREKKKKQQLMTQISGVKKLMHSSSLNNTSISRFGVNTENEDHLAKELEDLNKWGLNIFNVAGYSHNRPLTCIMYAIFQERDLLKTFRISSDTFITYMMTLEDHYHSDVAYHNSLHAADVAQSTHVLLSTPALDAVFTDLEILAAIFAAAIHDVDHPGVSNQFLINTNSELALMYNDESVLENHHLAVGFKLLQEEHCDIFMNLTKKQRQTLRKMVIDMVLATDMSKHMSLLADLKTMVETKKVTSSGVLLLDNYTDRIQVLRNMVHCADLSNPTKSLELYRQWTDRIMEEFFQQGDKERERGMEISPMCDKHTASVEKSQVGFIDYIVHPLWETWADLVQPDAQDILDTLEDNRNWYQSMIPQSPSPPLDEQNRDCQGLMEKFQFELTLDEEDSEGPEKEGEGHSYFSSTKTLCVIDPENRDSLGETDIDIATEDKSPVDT
Cytochrome P450 3A4 (Homo sapiens), sequence (P08684 whole entry, looked up): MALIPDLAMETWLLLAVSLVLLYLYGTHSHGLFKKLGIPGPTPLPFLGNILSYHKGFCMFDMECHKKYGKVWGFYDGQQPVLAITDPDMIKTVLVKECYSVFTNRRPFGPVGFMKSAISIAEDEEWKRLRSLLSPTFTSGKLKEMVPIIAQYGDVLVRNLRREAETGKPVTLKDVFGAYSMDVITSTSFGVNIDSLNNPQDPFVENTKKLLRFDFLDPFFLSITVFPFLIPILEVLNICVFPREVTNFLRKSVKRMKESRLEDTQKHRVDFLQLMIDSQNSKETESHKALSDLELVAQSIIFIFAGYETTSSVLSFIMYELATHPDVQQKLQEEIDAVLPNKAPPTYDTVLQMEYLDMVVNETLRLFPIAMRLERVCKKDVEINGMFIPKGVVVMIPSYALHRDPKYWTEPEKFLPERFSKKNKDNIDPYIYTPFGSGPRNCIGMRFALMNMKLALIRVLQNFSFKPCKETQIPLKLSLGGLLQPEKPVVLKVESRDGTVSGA
Cytochrome P450 1A2 (Homo sapiens), sequence (P05177 whole entry, looked up): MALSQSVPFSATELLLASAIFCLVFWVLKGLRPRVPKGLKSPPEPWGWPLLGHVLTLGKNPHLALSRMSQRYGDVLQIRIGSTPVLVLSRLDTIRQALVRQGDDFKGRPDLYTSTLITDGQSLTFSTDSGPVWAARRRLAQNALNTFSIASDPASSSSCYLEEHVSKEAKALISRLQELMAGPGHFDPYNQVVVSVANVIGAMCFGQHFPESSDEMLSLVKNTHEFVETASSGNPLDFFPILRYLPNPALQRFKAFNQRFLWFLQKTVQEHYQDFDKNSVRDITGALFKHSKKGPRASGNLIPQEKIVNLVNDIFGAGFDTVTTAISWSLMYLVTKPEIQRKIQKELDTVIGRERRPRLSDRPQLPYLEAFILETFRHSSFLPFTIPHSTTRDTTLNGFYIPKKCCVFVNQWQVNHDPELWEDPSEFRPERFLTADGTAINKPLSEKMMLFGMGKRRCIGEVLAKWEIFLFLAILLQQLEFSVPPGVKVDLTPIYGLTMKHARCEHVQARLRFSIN
Lysosomal acid glucosylceramidase (Homo sapiens), sequence (P04062 whole entry, looked up): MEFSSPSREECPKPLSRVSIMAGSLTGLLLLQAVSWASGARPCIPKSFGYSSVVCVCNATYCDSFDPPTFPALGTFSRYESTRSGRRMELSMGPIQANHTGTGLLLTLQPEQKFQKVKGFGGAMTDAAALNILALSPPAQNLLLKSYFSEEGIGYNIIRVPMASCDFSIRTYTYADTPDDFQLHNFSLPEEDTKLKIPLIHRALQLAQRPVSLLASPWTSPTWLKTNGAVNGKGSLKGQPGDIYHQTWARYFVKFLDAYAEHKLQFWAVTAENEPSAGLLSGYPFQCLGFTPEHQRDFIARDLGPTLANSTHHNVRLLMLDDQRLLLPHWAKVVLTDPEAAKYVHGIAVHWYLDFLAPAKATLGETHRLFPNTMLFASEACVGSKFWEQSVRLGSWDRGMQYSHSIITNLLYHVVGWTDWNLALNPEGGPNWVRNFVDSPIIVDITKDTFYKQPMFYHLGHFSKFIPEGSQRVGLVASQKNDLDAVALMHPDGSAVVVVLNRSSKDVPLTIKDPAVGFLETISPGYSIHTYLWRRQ
Dual specificity protein kinase CLK4 (Homo sapiens), sequence (Q9HAZ1 whole entry, looked up): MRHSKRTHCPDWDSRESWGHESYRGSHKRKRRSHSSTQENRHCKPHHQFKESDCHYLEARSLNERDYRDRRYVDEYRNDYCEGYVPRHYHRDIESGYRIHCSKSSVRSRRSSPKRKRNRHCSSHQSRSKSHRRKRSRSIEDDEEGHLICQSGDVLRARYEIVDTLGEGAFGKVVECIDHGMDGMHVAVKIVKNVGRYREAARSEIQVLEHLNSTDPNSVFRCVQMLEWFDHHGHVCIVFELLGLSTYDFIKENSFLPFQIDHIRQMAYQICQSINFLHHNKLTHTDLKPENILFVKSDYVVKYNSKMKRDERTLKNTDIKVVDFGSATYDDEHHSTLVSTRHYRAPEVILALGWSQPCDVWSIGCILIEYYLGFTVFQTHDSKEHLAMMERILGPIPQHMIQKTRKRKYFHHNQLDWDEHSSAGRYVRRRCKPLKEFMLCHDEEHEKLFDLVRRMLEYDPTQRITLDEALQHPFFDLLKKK
Cytochrome P450 2C19 (Homo sapiens), sequence (P33261 whole entry, looked up): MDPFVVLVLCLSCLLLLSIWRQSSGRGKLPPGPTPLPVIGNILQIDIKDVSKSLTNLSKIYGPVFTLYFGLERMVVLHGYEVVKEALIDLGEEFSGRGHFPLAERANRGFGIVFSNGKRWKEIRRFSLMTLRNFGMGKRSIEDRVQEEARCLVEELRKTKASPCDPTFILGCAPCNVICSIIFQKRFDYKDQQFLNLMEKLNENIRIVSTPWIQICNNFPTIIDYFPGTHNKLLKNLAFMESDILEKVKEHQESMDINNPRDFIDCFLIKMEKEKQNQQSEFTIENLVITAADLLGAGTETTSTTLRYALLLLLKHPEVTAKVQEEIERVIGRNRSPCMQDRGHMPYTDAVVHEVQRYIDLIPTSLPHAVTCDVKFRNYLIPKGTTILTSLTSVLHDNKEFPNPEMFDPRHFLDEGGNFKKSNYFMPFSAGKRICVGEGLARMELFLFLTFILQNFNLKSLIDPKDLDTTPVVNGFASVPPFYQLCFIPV

With `COc1cccc(Cn2c(=O)c(-c3ccc(F)cc3)nc3cnc(N4CCNCC4)nc32)c1`, the Potency in experiment [1] is > 11.4 µM (inactive); in [2] it was 25.1 µM (active); in experiment [3], > 9.22 µM (inactive); in [4] it was > 46 µM (inactive). Further, the Potency entry in experiment [5], in experiment [6], in experiment [8], in experiment [9] and in experiment [10] was “inactive” in each case. Also, in [7], the activity change, negative = inhibition is -5.11% (inactive). Further, the max response in [7] (setting [18]) came to 2.95%; in experiment [7] (setting [19]), 0.893%.

As to `COc1ccc(CNc2ncnc3ccc(-c4ccc(N(C)C)cc4)cc23)c(OC)c1`, the Potency is 2.51 µM (active) in [2]; > 46 µM (inactive) in experiment [3]; > 46 µM (inactive) in experiment [4]; 3.98 µM (active) in experiment [12]; 3.98 µM (active) in experiment [13]. Besides, the activity, negative = inhibition in experiment [11] was -9.37% (inactive). The Potency entry in experiment [5], in [6], in experiment [8], in experiment [10] and in experiment [14] was “inactive” in each case. The activity change, negative = inhibition in experiment [7] is 3.77% (inactive). Further, the max response in experiment [7] (setting [18]) is -26.6%; in experiment [7] (setting [19]) it was -24.8%.

Regarding `Cc1ccccc1-c1cncnc1N1CCN(C)CC1`, the Potency in [1] is > 11.4 µM (inactive); in experiment [2], 15.8 µM (active); in [3] it was > 46 µM (inactive); in experiment [4] it was > 46 µM (inactive); in [12], 1.58 µM (active). Further, the activity change, negative = inhibition is 7.79% (inactive) in [15] and 4.3% (inactive) in experiment [7]. For the same compound, the activity, negative = inhibition in [11] is 11.4% (inactive). Besides, the Potency entry in [16], in experiment [5], in experiment [6], in experiment [8], in experiment [10] and in [14] was “inactive” each time. Further, the results for the max response in experiment [7] (setting [18]) and in experiment [7] (setting [19]) were 4.53% and 8.66%, respectively.

For the compound `COc1ccccc1CNc1ncnc2ccc(-c3ccoc3)cc12`, the Potency is 2.51 µM (active) in [2]; > 46 µM (inactive) in experiment [3]; > 46 µM (inactive) in [4]; 0.251 µM (active) in [8]; 0.141 µM (active) in [10]. Besides, the activity change, negative = inhibition in [17] is -7.72% (inactive); in experiment [7] it was -10.7% (inactive). Also, the activity, negative = inhibition in [11] is -21.5% (inactive). Also, the Potency result in experiment [16], in experiment [6] and in experiment [14] was “inactive” in each case. Also, the max response stood at 20% in experiment [7] (setting [18]) and 4.99% in experiment [7] (setting [19]).

In the case of `COCCn1c(=O)c(C)nc2cnc(Nc3cccc(OC)c3)nc21`, the Potency in experiment [1] was > 11.4 µM (inactive); in experiment [2], 1 µM (active); in experiment [4], > 46 µM (inactive); in experiment [8], 15.8 µM (active); in experiment [9], 25.1 µM (active). Further, the activity change, negative = inhibition in experiment [15] was 7.44% (inactive); in experiment [17] it was 5.07% (inactive); in experiment [7], -6.39% (inactive). In addition, in experiment [11], the activity, negative = inhibition is -7.83% (inactive). Further, the Potency result in experiment [16], in experiment [5], in [6] and in [14] was “inactive” each time. Moreover, the max response in [7] (setting [18]) was -14.8%; in experiment [7] (setting [19]), -22.1%.

As for `CN1CCN(c2ncc3nc(CCc4ccccc4)c(=O)n(C)c3n2)CC1`, the Potency in [1] was > 11.4 µM (inactive); in experiment [2], 12.6 µM (active); in experiment [3], > 9.22 µM (inactive); in [4], > 46 µM (inactive). Also, the figures for the activity change, negative = inhibition in experiment [15], in [17] and in experiment [7] were 14.9% (inactive), 1.74% (inactive) and 3.14% (inactive), respectively. The activity, negative = inhibition in experiment [11] is -2.48% (inactive). The Potency result in experiment [16], in experiment [5], in experiment [12], in experiment [8], in experiment [10] and in experiment [14] was “inactive” each time. The figures for the max response in [7] (setting [18]) and in experiment [7] (setting [19]) were 18.8% and 18.3%, respectively.
